Reference: PubChem BioAssay AID1347088 (National Center for Advancing Translational Sciences (NCATS), 2019)
Records with an inconclusive call do not appear. Unmarked numbers belong to inactive results. Active and inactive are the calls of the source. Calls come from the whole dose curve.

Assay: qHTS for Inhibitors of the Functional Ribonucleoprotein Complex (vRNP) of Lymphocytic Choriomeningitis Arenaviruses (LCMV): Viability assay - Alamar blue signal for LCMV Confirmatory Screen
Conditions: LCMV vRNP confirmatory screen cells; series mostly up to 53.9 µM; viability change, negative = toxic: at the top concentration

Row | Structure (SMILES) | viability change, negative = toxic | Potency
1 | CCCCC[C@H](O)/C=C/C=C/C/C=C\CCCC(=O)O | -17.3% [at 0.666 µM] | 
2 | CC[C@@H](C(=O)O)[C@@H]1O[C@@H]([C@@H](C)[C@H](O)[C@H](C)C(=O)[C@H](CC)[C@H]2O[C@]3(C=C[C@@H](O)[C@]4(CC[C@@](C)([C@H]5CC[C@](O)(CC)[C@H](C)O5)O4)O3)[C@H](C)C[C@@H]2C)[C@@H](C)C[C@@H]1C |  | 4.44 µM (active)
3 | CC(C)=CCC/C(C)=C/CC/C(C)=C/CC[C@]1(C)CCc2c(C)c(O)c(C)c(C)c2O1 | -1.54% [at 6 µM] | 
4 | N#CC(=C(\N)Sc1ccccc1N)/C(C#N)=C(/N)Sc1ccccc1N | -21.2% | 
5 | Oc1cc(Cl)ccc1Oc1ccc(Cl)cc1Cl |  | 44.4 µM (active)
6 | O=C(Nc1ccccc1)Nc1ccc(-c2ccc(C(=O)[C@H]3CCC[C@H]3C(=O)O)cc2)cc1 | -10.2% | 
7 | O=C(Nc1ccc([N+](=O)[O-])cc1Cl)c1cc(Cl)ccc1O |  | 3.43 µM (active)
8 | COC(=O)c1nc(Cl)c(Cl)nc1N |  | 6.11 µM (active)
9 | CC(=O)[C@H]1CC[C@H]2[C@@H]3CCC4=CC(=O)CC[C@]4(C)[C@H]3CC[C@]12C | -24.7% | 
10 | CC[C@@]1([C@@H]2O[C@@H]([C@H]3O[C@@](O)(CO)[C@H](C)C[C@H]3C)C[C@H]2C)CC[C@H]([C@]2(C)CC[C@]3(C[C@H](O)[C@@H](C)[C@@H]([C@@H](C)[C@@H](OC)[C@H](C)C(=O)O)O3)O2)O1 |  | 5.95 µM (active)
11 | Cc1cnc(NC(=O)C2=C(O)c3ccccc3S(=O)(=O)N2C)s1 | -23.7% | 
12 | Clc1nccc2c1ccc1ccccc12 | -18.9% | 
13 | CCC(C)c1nccnc1OC (centres undefined) | -4.73% [at 110 µM] | 
14 | O=C(Nc1ccc(Cl)c(Cl)c1)C1CC1 | 10.2% | 
15 | CC12C(=O)OC(=O)C1(C)C1CCC2O1 (centres undefined) |  | 8.63 µM (active)
16 | O=C(CCCN1CCN(c2ccc(F)cc2)CC1)NC1c2ccccc2CSc2ccccc21 (centres undefined) | -20.7% | 
17 | C[C@]12CC[C@@H](O)C[C@H]1CC[C@@H]1[C@H]2CC[C@]2(C)C(=O)CC[C@@H]12 | -2.15% | 
18 | CN(C)c1ccc(O)c2c1C[C@H]1C[C@H]3[C@H](N(C)C)C(=O)C(C(N)=O)=C(O)[C@@]3(O)C(=O)C1=C2O | 12.4% | 
19 | COc1ccc(Cc2nccc3cc(OC)c(OC)cc23)cc1OC |  | inactive
20 | O=c1ccc2ccc(O)c(O)c2o1 | -6.63% | 
21 | CO/C=C(/C(=O)OC)c1ccccc1Oc1cc(Oc2ccccc2C#N)ncn1 |  | 49.8 µM (active)
22 | CN1C(C(=O)Nc2ccccn2)=C(O)c2ccccc2S1(=O)=O | 4.12% | 
23 | CC(O)C(O)[C@H]1CNc2nc(N)[nH]c(=O)c2N1 (some centres undefined) | -3.99% | 
24 | CCn1c(-c2nonc2N)nc2cnc(Oc3cccc(NC(=O)c4ccc(OCCN5CCOCC5)cc4)c3)cc21 |  | 24.3 µM (active)
